# Records with an inconclusive call do not appear. A call without a number means that no potency is given here. Active and inactive are the calls of the source. Calls follow the shape of the dose curve; as a rule, active = well fitted cell-killing curve with a large enough effect; inconclusive = small, poorly fitted or top-dose-only effect, or effect the other way; inactive = flat fitted curve, though single readings scatter.
# What was measured:
# Assay in all cases: Primary qHTS to identify gynecologic anti-cancer compounds using libraries of approved drugs and bioactive compounds (AID 1345084); also: nearly all actives have a fitted effect of over 55% in size
# Settings in all cases: Gynecologic cancer cell panel viability, ATPlite luminescence, 48 h; series mostly up to 57.5 µM
# [1] = tested on: PA-1
# How it was run: (§1)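 In this quantitative HTS, cell killing is estimated from loss of ATP-dependent luciferase light. Cells see five compound concentrations over a 48 h exposure.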
# [2] = tested on: Tov-21-G
# How it was run: as §1
# [3] = tested on: Tov112D
# How it was run: as §1
# [4] = tested on: SKOV3
# How it was run: as §1
# Potency is read from the fitted curve at half-maximal effect.
Structure (SMILES),Potency [1],Potency [2],Potency [3],Potency [4]
COc1cc(/C=C/C(=O)NCCn2c(C(F)(F)F)cc3ccccc32)cc(OC)c1OC,inactive,inactive,inactive,–
CCn1c(N)c(C(=O)NC)c(=O)c2ccc(C#CC(C)(O)COC)nc21 (stereo not drawn),inactive,inactive,inactive,–
C=CC(=O)N1CCCN(c2cc(NCCC(=O)O)nc(-c3ccccn3)n2)CC1,inactive,inactive,inactive,–
O=C(N[C@@H]1CCCc2c1cnn2-c1ccc(F)cc1F)c1ccccn1,inactive,inactive,inactive,–
Cc1nc2cc(C(=O)NCc3ccccn3)nn2c(C)c1Cc1cccc(Cl)c1,inactive,inactive,inactive,–
O=C(O)c1ccc(N2C(=O)/C(=C/c3ccc(-c4ccc([N+](=O)[O-])cc4)o3)C=C2c2ccccc2)cc1,inactive,inactive,inactive,–
CNCCC(c1cccs1)c1ccc(O)c2ccccc12 (stereo not drawn),inactive,inactive,inactive,–
CCO[C@H]1CN(C2CCC(O)(c3ccc4c(c3)OCO4)CC2)C[C@@H]1NC(=O)CNC(=O)c1cccc(C(F)(F)F)c1 (stereo partly drawn),inactive,inactive,inactive,–
CCCCC1CCC(c2nc(-c3ccncc3)no2)CC1 (stereo not drawn),inactive,inactive,inactive,–
CCOc1cn(-c2ccc(F)cc2C)nc1C(=O)Nc1ccc(Oc2ccnc3cc(OC)c(OC)cc23)c(F)c1,inactive,inactive,inactive,–
CCN(Cc1ccccc1)C(=O)Cn1c(=O)n(C)c2cnc(-c3ccccc3)nc21,inactive,inactive,inactive,–
Cn1c(CO)c(-c2ccccc2)c2cc([N+](=O)[O-])ccc21,inactive,inactive,inactive,–
COc1cc(C[C@H]2C(=O)OC[C@@H]2Cc2ccc(OC)c(OC)c2)ccc1O,inactive,inactive,inactive,–
CCc1ccc(-c2nc(CSCC(=O)NCCc3ccccc3)c(C)o2)cc1,inactive,inactive,inactive,–
COCC(c1ccc(C(F)(F)F)cc1)N1CCN(C2(C)CCN(C(=O)c3c(C)ncnc3C)CC2)CC1C (stereo not drawn),inactive,inactive,inactive,–
CC[C@H](C(=O)Nc1ccccc1N1CCCC1)c1ccccc1,inactive,inactive,inactive,–
COc1cc(O)cc(/C=C/c2cccc(O)c2)c1,inactive,inactive,inactive,–
O=S(=O)(Cc1ccccc1)Nc1ccc(-c2ccc3c(cnn3-c3ccc(F)cc3)c2)c(C(F)(F)F)c1,inactive,inactive,inactive,–
C=C1C(=O)O[C@@H]2C3C(=C(C)[C@@H](O)[C@@H](OC(=O)/C(=C/C)COC(C)=O)[C@@H]12)C(=O)[C@H]1O[C@@]31C (stereo partly drawn),8.91 µM (active),–,12.6 µM (active),–
C=C[C@@]12COC(=O)C(=C)[C@@H]1[C@@H](O)[C@H](C(=C)C(=O)OC)[C@@H](O)C2,–,–,–,inactive
CNC(C)C(=O)NC(C(=O)N1CCCC1C(=O)Nc1snnc1-c1ccccc1)C1CCCCC1 (stereo not drawn),inactive,–,inactive,–
O=c1nc(-c2ccccn2)sc2ccccc12,inactive,–,inactive,–
C=C1CO[C@@]2(O[C@H]3CC4C5CC=C6C[C@@H](O)C[C@@H](O[C@@H]7OC[C@H](O)[C@H](O[C@@H]8OC[C@@H](O)[C@H](O)[C@H]8O)[C@H]7O[C@@H]7O[C@@H](C)[C@H](OC(C)=O)[C@@H](OC(C)=O)[C@H]7OC(C)=O)[C@]6(C)C5CC[C@]4(C)[C@@H]3[C@@H]2C)[C@@H](O)[C@H]1OC1OC(C)C(O)C(O)C1O (stereo partly drawn),3.55 µM (active),–,3.55 µM (active),–
CC(C)C[C@@H](C(=O)N[C@@H](Cc1ccc(OCc2ccccc2)cc1)C(=O)NC(C)(C)C)N(C)Cc1ccc(C(C)(C)C)cc1,inactive,inactive,inactive,–
C[C@H](Oc1cc(-n2cnc3ccc(CN4CCN(C)CC4)cc32)sc1C(N)=O)c1ccccc1C(F)(F)F,11.2 µM (active),–,7.94 µM (active),–

# From PubChem BioAssay (NCATS)
